TRHR enhancer – allosterically enhances the human TRH receptor; P34981; TRHR cells, fluo-8 calcium fluorescence, EC20 TRH enhancement; enhancement, % at 2 µM; 360,000 tested, 0.66% active; AID 493056; in the data active = enhancement above about 30%; note: 0% is about no effect
Target sequence (P34981 whole entry, looked up): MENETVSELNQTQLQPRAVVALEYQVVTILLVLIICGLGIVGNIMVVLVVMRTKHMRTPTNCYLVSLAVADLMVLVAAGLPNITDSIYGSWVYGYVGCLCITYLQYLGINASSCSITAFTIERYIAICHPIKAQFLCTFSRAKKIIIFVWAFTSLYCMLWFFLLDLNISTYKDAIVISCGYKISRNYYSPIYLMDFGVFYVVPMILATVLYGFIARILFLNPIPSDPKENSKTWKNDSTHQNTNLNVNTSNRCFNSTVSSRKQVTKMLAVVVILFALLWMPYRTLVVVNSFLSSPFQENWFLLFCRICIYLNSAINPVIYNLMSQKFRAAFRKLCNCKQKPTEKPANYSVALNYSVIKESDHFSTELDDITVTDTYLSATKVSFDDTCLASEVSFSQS
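TRHR-expressing cells loaded with fluo-8 calcium dye were read kinetically (ex 480/em 530) during compound addition, then stimulated with an EC20 of TRH (10 nM final). Enhancement of the Gq-mediated intracellular calcium response was scored.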
TRHR ag – agonists of human TRH receptor; TRHR cells, calcium flux fluo-8, FDSS agonist mode; AID 493084; 360,000 tested, 0.18% active; activation, % at 2 µM; note: 0% is about no effect
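Read-out: compound-evoked intracellular calcium rise in TRHR cells, fluo-8 dye, kinetic FDSS fluorescence at 1 s/cycle following a 10-cycle baseline. Cells cultured overnight before dye loading (30 min–1.5 h, RT).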
D1 ag – agonists of human D1 dopamine receptor | 360,000 tested, 1% active | P21728 | HEK293 T-REx D1 cells, calcium flux, agonist mode | activation, % at 2 µM; note: 0% is about no effect
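Agonism was scored from calcium flux recorded over 180 s (1 read/s) after pintool compound addition, following a 10-cycle baseline. Cells were inducible force-coupled HEK293 TREx D1, plated overnight at 30 C and loaded with no-wash calcium dye.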
D1 antagonist – human D1 dopamine receptor antagonism. P21728. HEK293 TREx D1 cells, calcium flux, dopamine EC80; active compounds read low. activity change, negative = inhibition, % at 10 µM. 360,000 tested, 3.2% active. AID 504652; in the data active = activity change below about -30%; note: % is set by controls: 0 for no effect and ±100 for the full control effect
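Antagonism measured as reduced calcium response to an EC80 dopamine addition following 180 s compound pre-read; cells were inducible HEK293 Trex D1 plated overnight at 30 C, read kinetically at 1 cycle/sec.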
D1 potentiator – potentiators of human D1 dopamine receptor | P21728 | HEK293 TREx D1 cells, calcium flux, dopamine EC20 potentiation | potentiation, % at 10 µM | 360,000 tested, 0.036% active | AID 504651; in the data active = potentiation above about 30%; note: 0% is about no effect
Active calls of the source: *; ! = not confirmed by another sample. Rows were chosen to be rich in hits. Some 4.7% of all compounds tested hit in one or more screens of this group. Cut-off read from the data, not from the text of the source, unless noted: active = activation above about 30%; inactive = the rest.

How did COc1cccc(-n2c(=O)c3c(C)c(C)sc3n(CC(=O)NCc3ccccc3)c2=O)c1 do in these assays?
TRHR enhancer: -1; TRHR ag: 0; D1 ag: 1; D1 antagonist: -23; D1 potentiator: 2

Results for COc1ccc(-n2nc3c(N4CCC(C(=O)NCCc5ccccc5C)CC4)nnc(C)c3c2C)cc1 ?
TRHR enhancer: 7; TRHR ag: -1; D1 ag: 3; D1 antagonist: 12; D1 potentiator: 13

Results for O=C(Cn1cnc2ccccc21)N/N=C/c1ccc([N+](=O)[O-])cc1 ?
TRHR enhancer: 2; TRHR ag: 0; D1 ag: 4; D1 antagonist: -4; D1 potentiator: 1

What do the screens show for `COC(=O)C1=C(C)N(Cc2ccco2)C(=O)N[C@H]1c1ccc(Br)cc1`?
TRHR enhancer: 2; TRHR ag: 1; D1 ag: -1; D1 antagonist: 28; D1 potentiator: -2

Results for O=C(NCCSCc1c(F)cccc1Cl)c1ccco1 ?
TRHR enhancer: 16; TRHR ag: -1; D1 ag: 12; D1 antagonist: -33*; D1 potentiator: -10

What do the screens show for `CC1CCN(CC(=O)N(C)c2c(N)n(Cc3ccccc3)c(=O)[nH]c2=O)CC1`?
TRHR enhancer: 8; TRHR ag: 0; D1 ag: -1; D1 antagonist: -5; D1 potentiator: -5

How did COc1ccccc1N1CCN(C(=O)c2cc(-c3ccc(C)cc3)on2)CC1 do in these assays?
TRHR enhancer: -4; TRHR ag: 0; D1 ag: 2; D1 antagonist: -45*; D1 potentiator: -4

Results for Fc1ccc(Nc2c3c(nc4ccccc24)CCC3)cc1 ?
TRHR enhancer: 2; TRHR ag: 0; D1 ag: 14; D1 antagonist: -41*; D1 potentiator: -13

What do the screens show for `COc1ccc(C(=O)C2CCCN(Cc3c(F)ccc(F)c3F)C2)c(OC)c1` (configuration not stated)?
TRHR enhancer: -2; TRHR ag: 0; D1 ag: 1; D1 antagonist: 14; D1 potentiator: -8

How did Cc1nc2c(-c3ccc(F)cc3)c(C)nn2c(C)c1CCC(=O)Nc1ccccc1 do in these assays?
TRHR enhancer: 9; TRHR ag: 1; D1 ag: 2; D1 antagonist: -19; D1 potentiator: -10

What do the screens show for `COc1ccc2c(c1)c1c(c(=O)n(Cc3ccccc3)c(=O)n1CC(=O)NCc1ccc(C)cc1)n2C`?
TRHR enhancer: -3; TRHR ag: 0; D1 ag: -1; D1 antagonist: -1; D1 potentiator: -1

Results for O=[N+]([O-])c1cc(Cl)cc(/C=N/Nc2nc3ccccc3s2)c1O ?
TRHR enhancer: -11; TRHR ag: -1; D1 ag: -1; D1 antagonist: -50*; D1 potentiator: -8

How did O=C(CN1C(=O)NC2(CCCCCC2)C1=O)c1ccc(F)cc1 do in these assays?
TRHR enhancer: -8; TRHR ag: 0; D1 ag: -2; D1 antagonist: -49*; D1 potentiator: -2

How did CCOC(=O)N1CCC(NS(=O)(=O)c2ccc(C)cc2)CC1 do in these assays?
TRHR enhancer: 0; TRHR ag: -2; D1 ag: 6; D1 antagonist: -39*; D1 potentiator: -4

What do the screens show for `Cc1ccc2nc(SCc3ccc([N+](=O)[O-])cc3)[nH]c2c1`?
TRHR enhancer: -11; TRHR ag: 2; D1 ag: 3; D1 antagonist: -35*; D1 potentiator: -5

How did Cc1ccc(S(=O)(=O)N2CCC(=O)N(C(CO)Cc3ccccc3)CC2)cc1 (configuration not stated) do in these assays?
TRHR enhancer: 3; TRHR ag: 0; D1 ag: -1; D1 antagonist: -43*; D1 potentiator: -3

What do the screens show for `CCOC(=O)c1cccc(NC(=O)C2COc3ccc(OC)cc3C2)c1` (configuration not stated)?
TRHR enhancer: -1; TRHR ag: 0; D1 ag: 2; D1 antagonist: 9; D1 potentiator: 1

How did COc1ccc(-c2nn(-c3ccccc3)cc2C(=O)NCCCn2ccnc2)cc1 do in these assays?
TRHR enhancer: -5; TRHR ag: 0; D1 ag: 1; D1 antagonist: -38*; D1 potentiator: -5

Results for NC(=O)c1cc2cc(Cl)ccc2oc1=Nc1cccc(C(F)(F)F)c1 ?
TRHR enhancer: -4; TRHR ag: 0; D1 ag: -4; D1 antagonist: -33*; D1 potentiator: -4

What do the screens show for `Cc1ccccc1-c1nc(CN2CCC(C(=O)NCCc3ccccc3)CC2)c(C)o1`?
TRHR enhancer: 3; TRHR ag: 0; D1 ag: 23; D1 antagonist: -6; D1 potentiator: -4

Results for O=[N+]([O-])c1ccccc1CN1CCN(Cc2c[nH]c3ccccc23)CC1 ?
TRHR enhancer: 20; TRHR ag: 2; D1 ag: 19; D1 antagonist: -30*; D1 potentiator: -10

Results for Cc1ccc(OCc2n[nH]c(=S)n2-c2ccccc2)cc1C ?
TRHR enhancer: -6; TRHR ag: 0; D1 ag: 1; D1 antagonist: -7; D1 potentiator: -1

Results for CSc1ccc(CCNC(=O)c2ccc(CS(=O)Cc3ccccc3Cl)o2)cc1 (configuration not stated) ?
TRHR enhancer: -7; TRHR ag: 0; D1 ag: 6; D1 antagonist: -38*; D1 potentiator: 1

What do the screens show for `CC(C)[C@H](NC(=O)[C@@H]1CSC2c3ccccc3C(=O)N21)C(=O)NC1CCCC1` (some centres not stated)?
TRHR enhancer: 2; TRHR ag: -1; D1 ag: 2; D1 antagonist: 7; D1 potentiator: 3

Results for Cc1ccccc1-c1nc(CN2CCC(C(=O)NCCC3=CCCCC3)CC2)c(C)o1 ?
TRHR enhancer: 7; TRHR ag: 1; D1 ag: 31*; D1 antagonist: -28; D1 potentiator: -5

How did CCOC(=O)c1ccc(N2C(=O)c3n[nH]c(-c4cccs4)c3C2c2cccc(OC)c2)cc1 (configuration not stated) do in these assays?
TRHR enhancer: 7; TRHR ag: 3; D1 ag: 11; D1 antagonist: 34; D1 potentiator: 5

Results for O=C(Nc1ccc(F)cc1F)N1CCN(c2ccc(Cl)c(Cl)c2)CC1 ?
TRHR enhancer: -3; TRHR ag: 1; D1 ag: 28; D1 antagonist: -32*; D1 potentiator: -3

What do the screens show for `CCCSc1nnc(-c2cnn(-c3ccccc3)c2-n2cccc2)n1C`?
TRHR enhancer: 11; TRHR ag: -1; D1 ag: 36*; D1 antagonist: -14; D1 potentiator: -8
